Data published in the supplement of paper PMC11001985.

What follows are targets tested with C#CCNC(=O)CCSSCCC(=O)NCCc1ccc(C=O)c(C=O)c1 (assay: lysine labeling ratio R10:1 (500 µM / 50 µM probe), SILAC-ABPP in living cells; higher = lower intrinsic lysine reactivity toward the probe, active = 2 or less). Conditions: HeLa; probe concentrations 500 vs 50 µM.
In short: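 Measurements came from LC-MS/MS on a TIMS-TOF Pro of mixed SILAC light and heavy HeLa lysates after click to biotin-azide, trypsin digestion, neutravidin capture, DTT release and alkylation. Before lysis, the living cells sat in PBS at room temperature with 50 µM or 500 µM of an alkyne-tagged, disulfide-linked lysine probe, and labels were swapped forward and reverse. R per lysine is the median across both swap directions of the filtered median high-probe/low-probe MS1 peptide ratio. The cap is 20.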

Sequence of UniProt Q13813 (Q13813 whole entry): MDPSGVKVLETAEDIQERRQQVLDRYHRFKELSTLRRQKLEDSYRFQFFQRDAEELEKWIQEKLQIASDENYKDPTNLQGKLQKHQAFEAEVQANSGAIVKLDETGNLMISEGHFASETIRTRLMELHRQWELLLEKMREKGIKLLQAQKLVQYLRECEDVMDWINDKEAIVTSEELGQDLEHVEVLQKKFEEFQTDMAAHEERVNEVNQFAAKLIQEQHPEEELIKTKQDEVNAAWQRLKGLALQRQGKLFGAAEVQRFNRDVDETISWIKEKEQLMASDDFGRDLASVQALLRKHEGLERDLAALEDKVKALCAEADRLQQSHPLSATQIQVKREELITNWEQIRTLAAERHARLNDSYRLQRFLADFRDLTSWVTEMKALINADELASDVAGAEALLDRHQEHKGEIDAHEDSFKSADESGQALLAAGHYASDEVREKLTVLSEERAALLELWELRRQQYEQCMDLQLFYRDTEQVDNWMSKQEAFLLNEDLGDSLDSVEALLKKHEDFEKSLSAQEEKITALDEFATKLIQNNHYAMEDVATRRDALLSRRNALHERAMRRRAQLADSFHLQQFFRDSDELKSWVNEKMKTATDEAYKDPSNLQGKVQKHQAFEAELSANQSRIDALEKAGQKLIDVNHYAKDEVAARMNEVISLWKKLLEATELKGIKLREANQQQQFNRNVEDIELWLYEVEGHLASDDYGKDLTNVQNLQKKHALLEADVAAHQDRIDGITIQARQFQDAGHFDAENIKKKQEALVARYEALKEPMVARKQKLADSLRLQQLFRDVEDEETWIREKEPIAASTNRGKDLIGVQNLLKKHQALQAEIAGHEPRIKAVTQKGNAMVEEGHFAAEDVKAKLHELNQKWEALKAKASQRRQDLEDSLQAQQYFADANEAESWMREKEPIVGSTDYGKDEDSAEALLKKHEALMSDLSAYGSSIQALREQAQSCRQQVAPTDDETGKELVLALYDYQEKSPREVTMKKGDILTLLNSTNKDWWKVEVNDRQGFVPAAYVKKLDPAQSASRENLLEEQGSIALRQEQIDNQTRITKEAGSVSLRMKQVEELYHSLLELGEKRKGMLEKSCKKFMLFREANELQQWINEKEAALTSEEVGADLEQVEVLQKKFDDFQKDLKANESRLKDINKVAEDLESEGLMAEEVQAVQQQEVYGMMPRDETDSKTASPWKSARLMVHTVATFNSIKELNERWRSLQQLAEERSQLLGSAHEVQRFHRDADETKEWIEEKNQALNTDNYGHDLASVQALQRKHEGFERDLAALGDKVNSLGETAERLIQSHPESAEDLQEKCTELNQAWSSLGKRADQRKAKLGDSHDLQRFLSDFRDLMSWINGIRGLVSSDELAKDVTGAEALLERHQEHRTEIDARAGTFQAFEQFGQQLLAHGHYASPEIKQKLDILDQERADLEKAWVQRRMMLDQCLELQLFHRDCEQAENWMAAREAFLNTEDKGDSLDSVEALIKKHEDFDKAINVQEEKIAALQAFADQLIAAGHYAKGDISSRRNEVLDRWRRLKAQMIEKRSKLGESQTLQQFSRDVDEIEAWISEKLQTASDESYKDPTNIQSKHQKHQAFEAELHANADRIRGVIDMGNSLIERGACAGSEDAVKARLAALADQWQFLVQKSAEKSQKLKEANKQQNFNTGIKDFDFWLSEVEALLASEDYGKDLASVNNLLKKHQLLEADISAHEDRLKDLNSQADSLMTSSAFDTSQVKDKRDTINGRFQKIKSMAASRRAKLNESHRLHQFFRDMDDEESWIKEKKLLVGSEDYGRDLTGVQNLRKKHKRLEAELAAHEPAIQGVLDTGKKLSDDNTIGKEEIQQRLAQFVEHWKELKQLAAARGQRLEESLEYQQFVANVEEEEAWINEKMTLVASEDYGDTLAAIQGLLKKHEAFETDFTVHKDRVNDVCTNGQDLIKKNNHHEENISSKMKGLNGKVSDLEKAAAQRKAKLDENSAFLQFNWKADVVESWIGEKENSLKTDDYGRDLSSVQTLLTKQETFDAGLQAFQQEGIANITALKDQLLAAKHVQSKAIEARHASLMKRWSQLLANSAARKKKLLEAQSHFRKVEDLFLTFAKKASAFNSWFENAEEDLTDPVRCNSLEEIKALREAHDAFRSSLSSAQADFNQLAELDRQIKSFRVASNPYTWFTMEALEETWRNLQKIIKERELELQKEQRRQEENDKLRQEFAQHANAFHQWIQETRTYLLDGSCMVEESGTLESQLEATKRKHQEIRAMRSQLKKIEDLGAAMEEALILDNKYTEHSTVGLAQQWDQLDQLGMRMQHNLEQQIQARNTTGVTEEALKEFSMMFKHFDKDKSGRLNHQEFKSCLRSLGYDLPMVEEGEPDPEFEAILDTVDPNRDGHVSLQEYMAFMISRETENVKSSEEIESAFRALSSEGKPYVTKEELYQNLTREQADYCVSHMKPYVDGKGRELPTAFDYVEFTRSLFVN
Sequence of UniProt Q9Y490 (Q9Y490 whole entry): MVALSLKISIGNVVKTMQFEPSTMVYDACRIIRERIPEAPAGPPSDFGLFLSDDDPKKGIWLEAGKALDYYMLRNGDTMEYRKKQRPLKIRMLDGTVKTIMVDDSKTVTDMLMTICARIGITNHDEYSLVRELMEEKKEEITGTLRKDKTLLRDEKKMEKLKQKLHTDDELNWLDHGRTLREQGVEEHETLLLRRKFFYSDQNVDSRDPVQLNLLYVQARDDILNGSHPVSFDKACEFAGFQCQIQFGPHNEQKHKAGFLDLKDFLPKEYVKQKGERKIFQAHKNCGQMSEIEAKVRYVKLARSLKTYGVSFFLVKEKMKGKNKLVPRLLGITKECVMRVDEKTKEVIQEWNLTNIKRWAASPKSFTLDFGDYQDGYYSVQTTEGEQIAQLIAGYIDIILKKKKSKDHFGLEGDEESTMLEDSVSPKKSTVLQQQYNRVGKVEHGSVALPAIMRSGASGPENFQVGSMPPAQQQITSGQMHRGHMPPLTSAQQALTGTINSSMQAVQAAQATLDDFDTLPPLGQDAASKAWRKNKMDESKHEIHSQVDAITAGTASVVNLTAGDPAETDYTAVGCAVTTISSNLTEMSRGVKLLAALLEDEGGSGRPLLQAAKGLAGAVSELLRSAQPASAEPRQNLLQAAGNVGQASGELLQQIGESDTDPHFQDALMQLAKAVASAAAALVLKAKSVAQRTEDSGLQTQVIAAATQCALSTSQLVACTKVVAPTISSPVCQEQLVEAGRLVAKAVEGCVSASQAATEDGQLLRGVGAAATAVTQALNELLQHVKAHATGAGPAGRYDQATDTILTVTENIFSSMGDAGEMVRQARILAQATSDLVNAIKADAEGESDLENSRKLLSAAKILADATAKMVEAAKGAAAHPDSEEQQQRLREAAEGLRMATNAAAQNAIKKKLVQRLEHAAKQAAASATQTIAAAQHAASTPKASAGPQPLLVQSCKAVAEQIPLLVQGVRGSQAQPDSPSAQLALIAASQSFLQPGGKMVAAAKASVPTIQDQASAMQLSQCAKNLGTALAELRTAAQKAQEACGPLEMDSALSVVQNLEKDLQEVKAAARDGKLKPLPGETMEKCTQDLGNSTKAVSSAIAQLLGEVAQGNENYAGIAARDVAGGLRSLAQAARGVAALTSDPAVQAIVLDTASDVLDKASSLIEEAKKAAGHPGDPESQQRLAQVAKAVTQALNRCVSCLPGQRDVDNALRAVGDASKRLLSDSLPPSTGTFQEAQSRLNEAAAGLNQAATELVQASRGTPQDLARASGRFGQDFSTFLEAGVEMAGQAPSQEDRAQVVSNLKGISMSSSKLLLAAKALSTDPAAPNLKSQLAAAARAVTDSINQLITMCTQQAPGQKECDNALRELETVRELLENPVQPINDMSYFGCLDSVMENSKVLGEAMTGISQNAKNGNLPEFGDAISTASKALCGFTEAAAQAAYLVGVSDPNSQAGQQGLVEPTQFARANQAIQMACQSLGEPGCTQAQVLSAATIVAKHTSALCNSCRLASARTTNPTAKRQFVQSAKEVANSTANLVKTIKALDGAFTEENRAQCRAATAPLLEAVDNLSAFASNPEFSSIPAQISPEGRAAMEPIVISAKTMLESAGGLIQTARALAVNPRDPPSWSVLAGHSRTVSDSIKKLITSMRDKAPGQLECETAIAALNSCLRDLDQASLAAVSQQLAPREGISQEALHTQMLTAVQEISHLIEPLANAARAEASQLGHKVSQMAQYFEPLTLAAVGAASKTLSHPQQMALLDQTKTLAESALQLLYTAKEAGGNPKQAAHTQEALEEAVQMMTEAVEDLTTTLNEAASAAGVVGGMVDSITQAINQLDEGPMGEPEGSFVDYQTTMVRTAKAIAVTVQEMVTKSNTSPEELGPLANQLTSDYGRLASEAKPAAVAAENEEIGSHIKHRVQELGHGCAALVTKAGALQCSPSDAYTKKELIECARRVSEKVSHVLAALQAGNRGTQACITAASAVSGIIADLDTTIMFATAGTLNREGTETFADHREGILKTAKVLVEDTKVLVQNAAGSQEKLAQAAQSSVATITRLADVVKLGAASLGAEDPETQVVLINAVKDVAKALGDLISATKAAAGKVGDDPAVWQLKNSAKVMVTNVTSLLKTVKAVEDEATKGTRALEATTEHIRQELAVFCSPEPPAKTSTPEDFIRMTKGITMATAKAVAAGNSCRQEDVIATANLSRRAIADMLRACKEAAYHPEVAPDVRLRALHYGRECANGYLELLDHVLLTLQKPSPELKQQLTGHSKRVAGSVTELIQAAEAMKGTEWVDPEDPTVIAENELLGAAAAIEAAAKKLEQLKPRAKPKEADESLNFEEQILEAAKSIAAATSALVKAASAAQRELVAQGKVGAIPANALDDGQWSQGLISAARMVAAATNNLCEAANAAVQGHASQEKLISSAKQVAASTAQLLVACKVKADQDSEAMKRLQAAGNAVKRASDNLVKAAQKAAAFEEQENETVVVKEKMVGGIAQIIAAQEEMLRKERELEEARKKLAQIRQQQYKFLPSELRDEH
Sequence of UniProt P10599 (P10599 whole entry): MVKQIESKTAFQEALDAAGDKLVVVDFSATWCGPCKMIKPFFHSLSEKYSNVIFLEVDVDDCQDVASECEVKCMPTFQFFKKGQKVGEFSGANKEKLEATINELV

Lysine labeling ratio R10:1, inactive:
SPTAN1 (lysine site: K1334) (UniProt Q13813) 3.63
AGRN (lysine site: K383) (UniProt O00468) 12.9
ITGB1 (lysine site: K575) (UniProt P05556) 3.24
UniProt P55072 (lysine site: K658) 6.64
KRT18 (lysine site: K317) (UniProt P05783) 7.92
F11R (lysine site: K63) (UniProt Q9Y624) 2.75
DSG2 (lysine site: K254) (UniProt Q14126) 8.19
PCBP2 (lysine site: K309) (UniProt Q15366) 3.28
UniProt P05787 (lysine site: K8) 5.03
SUB1 (lysine site: K53) (UniProt P53999) 9.37
ROR2 (lysine site: K97) (UniProt Q01974) 6.68
GANAB (lysine site: K191) (UniProt Q14697) 4.19
UniProt P23352 (lysine site: K285) 3.04
SPTAN1 (lysine site: K2184) (UniProt Q13813) 5.14
UniProt Q15149 (lysine site: K1401) 3.7
TXN (lysine site: K96) (UniProt P10599) 2.11
CDCP1 (lysine site: K592) (UniProt Q9H5V8) 3.49
KTN1 (lysine site: K543) (UniProt Q86UP2) 5.74
IMPDH2 (lysine site: K134) (UniProt P12268) 2.5
ACOT7 (lysine site: K198) (UniProt O00154) 2.95
CPNE1 (lysine site: K73) (UniProt Q99829) 2.97
PDCD6IP (lysine site: K48) (UniProt Q8WUM4) 2.93
ENO1 (lysine site: K262) (UniProt P06733) 2.83
ITGA3 (lysine site: K100) (UniProt P26006) 2.42
TLN1 (lysine site: K428) (UniProt Q9Y490) 2.34
UniProt P61978 (lysine site: K422) 4.02
FAT4 (lysine site: K2215) (UniProt Q6V0I7) 3.48
RPS3 (lysine site: K108) (UniProt P23396) 4.95
PTGFRN (lysine site: K752) (UniProt Q9P2B2) 3.57

Lysine labeling ratio R10:1, active:
PAWR (lysine site: K227) (UniProt Q96IZ0) 1.06
WNT5A (lysine site: K348) (UniProt P41221) 1.98
CKB (lysine site: K313) (UniProt P12277) 1.31
UniProt O43865 (lysine site: K302) 1.25
SPTBN2 (lysine site: K1909) (UniProt O15020) 1.63
RPS3A (lysine site: K56) (UniProt P61247) 1.81
HGS (lysine site: K551) (UniProt O14964) 0.818
TLN1 (lysine site: K149) (UniProt Q9Y490) 1.5
MET (lysine site: K595) (UniProt P08581) 1.67
SUB1 (lysine site: K41) (UniProt P53999) 1.41
UniProt Q16363 (lysine site: K717) 0.58
